BAZ2B block: inhibitors of human BAZ2B bromodomain; Q9UIF8; AlphaScreen BAZ2B-H3K14Ac peptide displacement; Potency, µM (titrated, usually from 114 µM), for the others: top-dose activity change, negative = inhibition, most hits filed as inhibitors; 4.4% of 360,000 active; AID 504333; note: % is set by controls: 0 for no effect and ±100 for the full control effect; nearly all actives have a fitted effect of over 60% in size
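Protein-peptide AlphaScreen: BAZ2B 50 nM, b-H3K14Ac 50 nM, 1x PBS pH 7.4 + 0.01% Tween-20. Preincubation 30 min RT; cpd 30 min RT (top 110 uM); beads 20 min RT, light-protected.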
G9a inh: G9a (human) methyltransferase inhibition | Q96KQ7 | 8.8% of 350,000 active | Potency, µM (series often up to 102 µM), without a hit: top-dose activity, negative = inhibition, most hits filed as inhibitors | G9a H3K9 monomethylation, AlphaScreen, 2 h; note: % is set by controls: 0 for no effect and ±100 for the full control effect; nearly all actives have a fitted effect of over 75% in size
Target sequence (Q96KQ7 913-1193 limits assumed): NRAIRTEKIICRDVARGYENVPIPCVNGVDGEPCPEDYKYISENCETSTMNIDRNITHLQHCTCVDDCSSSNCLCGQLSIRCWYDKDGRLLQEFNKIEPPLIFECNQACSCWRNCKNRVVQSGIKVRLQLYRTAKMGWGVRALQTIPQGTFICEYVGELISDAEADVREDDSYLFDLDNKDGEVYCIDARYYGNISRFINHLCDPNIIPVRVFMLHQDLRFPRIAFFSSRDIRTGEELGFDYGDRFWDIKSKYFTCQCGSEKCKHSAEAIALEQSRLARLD
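Methyltransferase reactions run at room temperature for 2 h (20 nM enzyme, 500 nM biotin-H3K9 peptide, 20 uM SAM) after a 15 min compound preincubation; product detected by AlphaScreen beads and anti-H3K9me1 antibody.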
Sfp PPTase inh: blocks B. subtilis Sfp PPTase activity. Q9F4F7. Biochemical Sfp PPTase activity, qHTS. Potency, µM, inactives show largest response in the series, negative = inhibition, most hits filed as inhibitors. 3.5% of 310,000 active;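 note: the enzyme is Sfp with the accession as filed and its product quenches rhodamine fluorescence; 0% = enzyme reaction without inhibitor and -100% = no enzyme wells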
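Compounds were incubated with enzyme (final 15 nM) for 15 min at room temperature before substrate addition started the reaction. Fluorescence at 525 nm excitation, 598 nm emission was recorded immediately and after 30 minutes.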
JMJD2A Tudor inh: JMJD2A Tudor domain (human) inhibition. O75164. 4.4% of 390,000 active. AlphaScreen JMJD2A-Tudor / H3K4me3 peptide binding. Potency, µM (titrated, usually from 114 µM), for the others: at the highest dose activity change, negative = inhibition, most hits filed as inhibitors; note: % is set by controls: 0 for no effect and ±100 for the full control effect; nearly all actives have a fitted effect of over 50% in size
L3MBTL1 block: inhibitors of human L3MBTL1; AlphaScreen L3MBTL1–H3K9me1 peptide binding; Potency, µM (titrated, usually from 57.1 µM), inactives show at the top dose activity, negative = inhibition, actives largely listed as inhibitors; 0.66% of 230,000 active; AID 485360; note: % is set by controls: 0 for no effect and ±100 for the full control effect; nearly all actives have a fitted effect of over 60% in size
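First, the protein-peptide complex forms for 30 min at room temperature (L3MBTL1 50 nM, biotinylated H3K9me1 peptide 75 nM). Next, compounds are pin-transferred and incubated 30 min. Finally, AlphaScreen beads are added and read after 30 min.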
HP1b chromo inh: blocks HP1-beta chromodomain binding to methylated histone tails; P83916; AlphaScreen HP1-beta / biotin-H3K9me3 peptide binding; Potency, µM (highest dose often 114 µM), without a hit: top-dose activity change, negative = inhibition, hits mostly inhibitors; 0.56% of 390,000 active; AID 540317; note: nearly all actives have a fitted effect of over 70% in size
Target sequence (P83916 whole entry, looked up): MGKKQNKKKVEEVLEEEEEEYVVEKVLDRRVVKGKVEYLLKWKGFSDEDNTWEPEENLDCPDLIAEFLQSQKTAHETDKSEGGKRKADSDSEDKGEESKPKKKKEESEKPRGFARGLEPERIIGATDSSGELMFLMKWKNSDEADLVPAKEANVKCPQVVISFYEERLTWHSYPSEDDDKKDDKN
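AlphaScreen: HP1-beta (50 nM) preformed 30 min with biotin-H3(1-18)K9me3 peptide (50 nM) in PBS pH 7.4, 0.01% Tween-20. Compound added for 30 min at RT, then streptavidin donor/nickel chelate acceptor beads (10 ug/mL) for 30 min.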
* marks the source's active call; other numbers are inactive results; ? = inconclusive; . = no result shown; ! = not active in a repeat; [ ] = another dose, or the depositor's remark. Shown are actives, neighbours in structure and some others; about 12% of the full set was active somewhere. Calls come from the whole dose curve; as a rule, active = well fitted curve in the direction sought with a large enough effect; inconclusive = small, poorly fitted or top-dose-only effect, or another doubt; inactive = no such curve, though single readings can be large; an effect the other way counts as inactive or inconclusive. Potency is the fitted concentration of half-maximal effect.

SMILES	BAZ2B block	G9a inh	Sfp PPTase inh	JMJD2A Tudor inh	L3MBTL1 block	HP1b chromo inh
CCCCNC(=S)NCC(c1ccccc1)c1c[nH]c2ccccc12 (stereo not given)	?	1%	17%	?	.	2%
O=S(=O)(O)c1ccc(SCc2ccccc2)nc1	.	.	.	89µM*	.	24%
COCc1c(Br)c(C)nc(OCC(=O)N/N=C/c2ccc(C)o2)c1C#N	-13%	-33%	9%	-8%	-8%	33%
O=C(CNC(=O)c1ccc(F)cc1)N/N=C/c1cccnc1	10%	8%	17%	-1%	.	18%
COc1ccc(-c2[nH]c(-c3ccccc3)nc2SCC(=O)Nc2ccc3c(c2)OCCO3)cc1	?	?	.	?	.	-8%
O=C(COC(=O)c1ccc(Cl)nc1)Nc1ccc(S(=O)(=O)N2CCCC2)cc1	9%	45µM*	-5%	-10%	-2%	48%
COc1cc(/C=N/N2CCN(Cc3ccc(Cl)cc3)CC2)cc(Br)c1O	50µM*	2%[0.501 µM]	-4%	45µM*	-1%[2.29 µM]	-21%
COc1ccc(S(=O)(=O)N2CCCCCC2)cc1NC(=O)CN1C(=O)NC(C)(c2ccccc2)C1=O (stereo not given)	-1%	16µM*	.	-14%	-2%	33%
OCc1ccccc1CN1CCCCCC1	.	.	.	-17%	.	7%
CCOC(=O)N1CCC(N2CCN(S(=O)(=O)CC)CC2)CC1	-31%	?	-22%	4.5µM*	4%	?
O=C(O)c1ccccc1C(=O)Nc1ccccn1	-28%	?	13%	-35%	41%	13%
CN1c2cccc3cccc(c23)N(C)C1(C)C	50µM*	-41%[0.0925 µM]	-23%	?	-29%	?
CCOC(=O)c1[nH]c(C)c(C(=O)N2CCN(c3cccc(Cl)c3)CC2)c1C	50µM*	?	11%	?	-6%	-14%
COc1cc(CNCCSc2nnnn2C)cc(Br)c1OCc1ccc(F)cc1	-32%	-39%[2.33 µM]	14µM*	-27%	.	19%
COc1ccc(NC(=O)C2=C(C)Nc3ncnn3C2c2sccc2C)cc1 (stereo not given)	-1%	3%[59 µM]	.	-13%	.	17%[57 µM]
Cc1sc2nc(SCC(=O)C(C)(C)C)n(Cc3ccco3)c(=O)c2c1C	-4%	-8%[59 µM]	-15%	-23%	1%	25%
CC(=O)c1cccc(NC(=O)CC2S/C(=N/N=C/c3cccs3)NC2=O)c1 (stereo not given)	-14%	.	-3%	-14%	5%	34%
CCN(CC)CCCN=Cc1c(O)n(-c2ccccc2C)c(=O)c2ccccc12	-9%	-5%	16%	-23%	-13%	33%
COc1ccc(C(C2C(=O)CC(C)(C)CC2=O)C2C(=O)CC(C)(C)CC2=O)cc1	-16%	45µM*	25µM*	-17%	2%	58%
CCCOc1ccc(N2C(=O)CC(NCCNc3ccc(S(=O)(=O)CC)cc3)C2=O)cc1 (stereo not given)	-8%	?	8%	2%	1%	36%
CCn1c(SCC(=O)Nc2ccc(NC(C)=O)cc2)nnc1C1CC1	22%	-10%	3%	-11%	4%	69%
CN1C(=O)NC(=O)C1c1ccccc1 (stereo not given)	.	.	.	4%	.	12%
CCCC(=O)N(C)c1nnc(-c2ccc(OC)cc2)s1	-3%	45µM*	-12%	-4%	10%	23%
Cc1ccc(NC(=S)N2CCOCC2)cc1	5%	-3%[59 µM]	25%	5%[57.1 µM]	4%	28%
COc1cc(/C=N/NC(=O)c2cccnc2)cc(Br)c1O	?	?	-6%	-21%	-2%	7%
SMILES	BAZ2B block	G9a inh	Sfp PPTase inh	JMJD2A Tudor inh	L3MBTL1 block	HP1b chromo inh
COc1ccc(N(Cc2cccs2)C(=O)COc2ccc(C(C)C)cc2)cc1	53%	76%[59 µM]	.	43%	.	96%
Cc1cccc(NC(=S)N/N=C/C(C)c2ccccc2)c1C (stereo not given)	?	?	79µM*	?	-4%[11.4 µM]	26%
COc1cc(C(=S)N2CCCC2)ccc1O	-6%	14µM*	?	-1%	5%	-26%
CCc1n[nH]c(=S)n1/N=C/c1cc(Br)c(O)c(OC)c1	-18%	7.9µM*	79µM*	5.6µM*	-5%	29%
COc1ccc(NC(=S)NC(=O)/C=C/c2ccco2)c(OC)c1	-24%	13%[0.501 µM]	-15%	?	2%[2.29 µM]	-4%
O=C(O)CCc1ccc(-c2ccc(F)cc2)n1CC(=O)O	-2%	45µM*	?	-29%	-15%	21%
